# Measured values published in PMC7862700, “An all-to-all approach to the identification of sequence-specific readers for epigenetic DNA modifications on cytosine”.
# Columns and labels:
# Experiment in all cases: DAPPL (digital affinity profiling via proximity ligation, sequencing); 10 mM Tris-HCl pH 7.5, 50 mM NaCl, 1 mM DTT, 4% glycerol, room temperature, 30 min; GST-TFs on glutathione beads, 16-mer random dsDNA library, 0.1% formaldehyde crosslink after washing; high values mean tight binding
# FEV = molecular target: T1, FEV (Homo sapiens, UniProt Q99581 1-238); details: protein: recombinant; tags: N-terminal GST; dsDNA, one strand shown
# T1 sequence: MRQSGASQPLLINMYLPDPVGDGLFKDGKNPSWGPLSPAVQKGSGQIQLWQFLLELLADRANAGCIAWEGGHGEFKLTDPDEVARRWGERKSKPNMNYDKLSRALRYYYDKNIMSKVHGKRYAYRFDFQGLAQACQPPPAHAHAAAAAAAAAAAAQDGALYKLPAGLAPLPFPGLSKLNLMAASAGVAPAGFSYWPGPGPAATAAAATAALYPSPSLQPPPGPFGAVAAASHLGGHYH
# How it was run: (§1)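 Human transcription factors were made in yeast as GST fusions, captured on glutathione beads and barcoded with DNA. With a tag-only sample included, the pool was incubated with 200 nmole of a random double-stranded 16-mer DNA library in Tris/NaCl/DTT/glycerol buffer at room temperature for 30 min, then crosslinked with 0.1% formaldehyde after washing, ligated by proximity, amplified and sequenced. For binding signal, each hexamer's read frequency for a factor is divided by its frequency for the tag-only sample.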
# ETV5 = ETV5 (Homo sapiens, UniProt P41161 1-510); details: protein: recombinant; tags: N-terminal GST; dsDNA, one strand shown
# How it was run: as §1
# HSF1 = HSF1 (Homo sapiens, UniProt Q00613 1-529); details: protein: recombinant; tags: N-terminal GST; chain copies: 3; dsDNA, one strand shown
# How it was run: as §1
# SPIC = molecular target: T2, SPIC (Homo sapiens, UniProt Q8N5J4 1-248); details: protein: recombinant; tags: N-terminal GST; dsDNA, one strand shown
# T2 sequence: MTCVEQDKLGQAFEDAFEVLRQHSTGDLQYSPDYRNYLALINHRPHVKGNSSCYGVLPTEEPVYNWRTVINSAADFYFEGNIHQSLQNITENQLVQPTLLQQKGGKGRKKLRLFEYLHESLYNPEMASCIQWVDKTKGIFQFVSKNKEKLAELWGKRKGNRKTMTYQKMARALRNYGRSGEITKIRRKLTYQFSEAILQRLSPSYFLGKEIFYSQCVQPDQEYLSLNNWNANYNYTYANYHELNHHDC
# How it was run: as §1
# ELF4 = ELF4 (Homo sapiens, UniProt Q99607 1-663); details: protein: recombinant; tags: N-terminal GST; dsDNA, one strand shown
# How it was run: as §1
# ELK4 = molecular target: T3, ELK4 (Homo sapiens, UniProt P28324-2 1-405); details: protein: recombinant; tags: N-terminal GST; dsDNA, one strand shown
# T3 sequence: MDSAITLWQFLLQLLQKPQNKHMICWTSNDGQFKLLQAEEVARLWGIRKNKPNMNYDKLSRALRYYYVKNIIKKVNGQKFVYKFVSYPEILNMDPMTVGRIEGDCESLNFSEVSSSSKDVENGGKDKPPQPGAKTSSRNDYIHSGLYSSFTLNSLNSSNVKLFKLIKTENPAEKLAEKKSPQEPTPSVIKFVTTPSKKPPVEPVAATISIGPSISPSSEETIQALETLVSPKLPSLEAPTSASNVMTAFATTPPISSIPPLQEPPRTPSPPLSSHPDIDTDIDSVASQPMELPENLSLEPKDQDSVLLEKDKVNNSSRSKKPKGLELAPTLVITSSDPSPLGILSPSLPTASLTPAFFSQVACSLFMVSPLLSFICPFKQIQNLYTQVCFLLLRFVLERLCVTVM
# How it was run: as §1
# ETV2 = molecular target: T4, ETV2 (Homo sapiens, UniProt O00321 1-342); details: protein: recombinant; tags: N-terminal GST; dsDNA, one strand shown
# T4 sequence: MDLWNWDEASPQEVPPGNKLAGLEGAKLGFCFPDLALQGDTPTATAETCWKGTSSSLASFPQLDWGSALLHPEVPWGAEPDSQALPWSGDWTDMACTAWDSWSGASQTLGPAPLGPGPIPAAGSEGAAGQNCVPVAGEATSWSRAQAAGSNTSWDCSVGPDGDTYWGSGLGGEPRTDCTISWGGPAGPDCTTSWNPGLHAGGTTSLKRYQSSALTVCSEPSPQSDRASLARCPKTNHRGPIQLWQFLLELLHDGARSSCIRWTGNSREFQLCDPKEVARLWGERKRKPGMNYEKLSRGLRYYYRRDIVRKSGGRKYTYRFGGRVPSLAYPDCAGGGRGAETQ
# How it was run: as §1
# ELF3 = molecular target: T5, ELF3 (Homo sapiens, UniProt P78545 1-371); details: protein: recombinant; tags: N-terminal GST; dsDNA, one strand shown
# T5 sequence: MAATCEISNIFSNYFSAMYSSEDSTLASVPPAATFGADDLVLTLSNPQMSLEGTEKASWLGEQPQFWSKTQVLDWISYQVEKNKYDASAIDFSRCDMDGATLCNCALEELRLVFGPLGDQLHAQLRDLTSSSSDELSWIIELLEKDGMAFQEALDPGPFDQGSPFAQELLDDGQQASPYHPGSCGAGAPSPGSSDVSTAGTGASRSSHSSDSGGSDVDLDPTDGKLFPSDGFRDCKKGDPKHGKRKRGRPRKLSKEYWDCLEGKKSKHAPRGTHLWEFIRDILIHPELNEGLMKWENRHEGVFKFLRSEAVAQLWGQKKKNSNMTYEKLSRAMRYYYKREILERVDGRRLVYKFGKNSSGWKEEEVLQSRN
# How it was run: as §1
# CRX = CRX (Homo sapiens, UniProt O43186 1-299); details: protein: recombinant; tags: N-terminal GST; dsDNA, one strand shown
# How it was run: as §1
# ETV1 = ETV1 (Homo sapiens, UniProt P50549 1-477); details: protein: recombinant; tags: N-terminal GST; dsDNA, one strand shown
# How it was run: as §1
# ERF = molecular target: T6, ERF (Homo sapiens, UniProt P50548 1-548); details: protein: recombinant; tags: N-terminal GST; dsDNA, one strand shown
# T6 sequence: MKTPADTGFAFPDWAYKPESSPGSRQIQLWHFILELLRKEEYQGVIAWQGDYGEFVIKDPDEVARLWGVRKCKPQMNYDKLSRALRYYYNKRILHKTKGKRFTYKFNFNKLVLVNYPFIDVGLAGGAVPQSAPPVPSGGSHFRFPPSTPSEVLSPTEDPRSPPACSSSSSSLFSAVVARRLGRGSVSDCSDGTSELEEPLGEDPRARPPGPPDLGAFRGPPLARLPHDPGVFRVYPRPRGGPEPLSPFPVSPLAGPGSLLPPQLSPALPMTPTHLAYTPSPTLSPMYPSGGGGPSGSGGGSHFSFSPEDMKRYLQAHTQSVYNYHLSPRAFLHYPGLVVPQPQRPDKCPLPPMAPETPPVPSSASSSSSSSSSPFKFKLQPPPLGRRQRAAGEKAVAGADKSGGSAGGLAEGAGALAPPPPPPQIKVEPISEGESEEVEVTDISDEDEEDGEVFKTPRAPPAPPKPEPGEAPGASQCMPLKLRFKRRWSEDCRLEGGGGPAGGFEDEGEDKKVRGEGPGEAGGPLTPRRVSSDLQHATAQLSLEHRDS
# How it was run: as §1
# ETV3L = molecular target: T7, ETV3L (Homo sapiens, UniProt Q6ZN32 1-361); details: protein: recombinant; tags: N-terminal GST; dsDNA, one strand shown
# T7 sequence: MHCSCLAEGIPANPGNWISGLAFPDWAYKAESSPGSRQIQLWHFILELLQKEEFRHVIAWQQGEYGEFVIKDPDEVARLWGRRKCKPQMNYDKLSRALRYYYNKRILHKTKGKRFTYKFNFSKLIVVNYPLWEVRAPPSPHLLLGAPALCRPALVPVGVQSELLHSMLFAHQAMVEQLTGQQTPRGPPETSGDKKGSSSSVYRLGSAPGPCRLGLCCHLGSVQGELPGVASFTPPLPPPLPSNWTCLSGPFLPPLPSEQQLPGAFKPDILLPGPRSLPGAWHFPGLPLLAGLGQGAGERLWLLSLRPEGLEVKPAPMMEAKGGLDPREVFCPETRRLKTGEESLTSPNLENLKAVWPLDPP
# How it was run: as §1
# ETS2 = molecular target: T8, ETS2 (Homo sapiens, UniProt P15036 1-469); details: protein: recombinant; tags: N-terminal GST; dsDNA, one strand shown
# T8 sequence: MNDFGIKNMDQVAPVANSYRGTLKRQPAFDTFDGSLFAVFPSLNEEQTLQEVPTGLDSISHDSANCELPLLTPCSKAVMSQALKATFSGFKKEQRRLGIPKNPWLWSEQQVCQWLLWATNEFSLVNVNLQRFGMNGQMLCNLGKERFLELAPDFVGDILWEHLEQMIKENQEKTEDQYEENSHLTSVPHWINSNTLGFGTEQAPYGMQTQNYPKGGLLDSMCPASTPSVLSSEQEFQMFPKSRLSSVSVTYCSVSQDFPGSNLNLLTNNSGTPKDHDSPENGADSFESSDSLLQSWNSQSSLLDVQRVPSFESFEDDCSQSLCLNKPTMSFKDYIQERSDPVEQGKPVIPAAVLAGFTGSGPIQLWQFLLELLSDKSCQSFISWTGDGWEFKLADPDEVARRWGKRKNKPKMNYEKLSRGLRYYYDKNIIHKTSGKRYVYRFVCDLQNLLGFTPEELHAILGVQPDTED
# How it was run: as §1
# SPDEF = molecular target: T9, SPDEF (Homo sapiens, UniProt O95238 1-335); details: protein: recombinant; tags: N-terminal GST; dsDNA, one strand shown
# T9 sequence: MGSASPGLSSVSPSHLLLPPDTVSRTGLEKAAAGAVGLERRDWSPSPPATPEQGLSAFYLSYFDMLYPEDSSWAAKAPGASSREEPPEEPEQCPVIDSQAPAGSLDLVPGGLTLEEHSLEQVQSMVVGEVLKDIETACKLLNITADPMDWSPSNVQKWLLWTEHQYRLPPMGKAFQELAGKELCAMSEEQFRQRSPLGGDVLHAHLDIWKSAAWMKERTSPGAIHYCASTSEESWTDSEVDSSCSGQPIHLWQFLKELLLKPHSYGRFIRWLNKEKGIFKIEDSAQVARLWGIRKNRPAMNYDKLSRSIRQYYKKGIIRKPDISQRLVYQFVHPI
# How it was run: as §1
# ETV7 = molecular target: T10, ETV7 (Homo sapiens, UniProt Q9Y603 1-341); details: protein: recombinant; tags: N-terminal GST; dsDNA, one strand shown
# T10 sequence: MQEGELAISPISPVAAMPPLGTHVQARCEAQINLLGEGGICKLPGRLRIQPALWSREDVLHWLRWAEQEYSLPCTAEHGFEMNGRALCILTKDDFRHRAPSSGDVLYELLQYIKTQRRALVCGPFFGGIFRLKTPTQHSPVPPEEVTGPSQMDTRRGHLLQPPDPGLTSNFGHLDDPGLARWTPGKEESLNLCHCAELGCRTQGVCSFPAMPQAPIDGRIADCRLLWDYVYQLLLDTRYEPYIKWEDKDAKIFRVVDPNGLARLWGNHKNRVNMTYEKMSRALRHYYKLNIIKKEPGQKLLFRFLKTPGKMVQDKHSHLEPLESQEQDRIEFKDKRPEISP
# How it was run: as §1
# ELF5 = molecular target: T11, ELF5 (Homo sapiens, UniProt Q9UKW6-2 1-255); details: protein: recombinant; tags: N-terminal GST; dsDNA, one strand shown
# T11 sequence: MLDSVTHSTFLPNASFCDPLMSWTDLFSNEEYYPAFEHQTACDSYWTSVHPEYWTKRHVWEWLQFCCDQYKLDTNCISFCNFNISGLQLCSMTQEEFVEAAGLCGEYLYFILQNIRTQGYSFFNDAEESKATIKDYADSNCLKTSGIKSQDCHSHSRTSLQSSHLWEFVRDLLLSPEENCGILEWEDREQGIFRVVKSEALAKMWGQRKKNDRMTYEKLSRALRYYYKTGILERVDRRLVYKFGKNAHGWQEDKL
# How it was run: as §1
# ETV3 = molecular target: T12, ETV3 (Homo sapiens, UniProt P41162-2 1-143); details: protein: recombinant; tags: N-terminal GST; dsDNA, one strand shown
# T12 sequence: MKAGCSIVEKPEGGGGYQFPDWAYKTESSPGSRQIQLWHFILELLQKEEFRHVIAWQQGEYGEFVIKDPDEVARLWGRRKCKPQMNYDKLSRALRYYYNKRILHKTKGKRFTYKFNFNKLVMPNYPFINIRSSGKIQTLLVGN
# How it was run: as §1
# ETV6 = ETV6 (Homo sapiens, UniProt P41212 1-452); details: protein: recombinant; tags: N-terminal GST; dsDNA, one strand shown
# How it was run: as §1
# Chain of ETV5 (P41161 whole entry): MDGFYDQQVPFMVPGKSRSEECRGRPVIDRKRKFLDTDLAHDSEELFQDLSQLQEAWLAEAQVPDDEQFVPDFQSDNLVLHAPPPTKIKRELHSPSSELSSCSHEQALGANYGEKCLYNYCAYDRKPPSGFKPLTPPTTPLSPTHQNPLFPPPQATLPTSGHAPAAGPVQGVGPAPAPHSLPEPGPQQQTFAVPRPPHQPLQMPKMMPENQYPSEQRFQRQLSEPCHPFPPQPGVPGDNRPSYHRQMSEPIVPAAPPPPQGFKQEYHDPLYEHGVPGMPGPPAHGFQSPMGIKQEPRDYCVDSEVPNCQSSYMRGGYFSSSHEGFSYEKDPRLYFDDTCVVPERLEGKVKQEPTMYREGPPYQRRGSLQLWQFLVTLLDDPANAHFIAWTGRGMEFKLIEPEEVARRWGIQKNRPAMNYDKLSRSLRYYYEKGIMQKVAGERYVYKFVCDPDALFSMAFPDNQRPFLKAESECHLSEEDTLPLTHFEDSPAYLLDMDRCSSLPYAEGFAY
# Chain of HSF1 (Q00613 whole entry): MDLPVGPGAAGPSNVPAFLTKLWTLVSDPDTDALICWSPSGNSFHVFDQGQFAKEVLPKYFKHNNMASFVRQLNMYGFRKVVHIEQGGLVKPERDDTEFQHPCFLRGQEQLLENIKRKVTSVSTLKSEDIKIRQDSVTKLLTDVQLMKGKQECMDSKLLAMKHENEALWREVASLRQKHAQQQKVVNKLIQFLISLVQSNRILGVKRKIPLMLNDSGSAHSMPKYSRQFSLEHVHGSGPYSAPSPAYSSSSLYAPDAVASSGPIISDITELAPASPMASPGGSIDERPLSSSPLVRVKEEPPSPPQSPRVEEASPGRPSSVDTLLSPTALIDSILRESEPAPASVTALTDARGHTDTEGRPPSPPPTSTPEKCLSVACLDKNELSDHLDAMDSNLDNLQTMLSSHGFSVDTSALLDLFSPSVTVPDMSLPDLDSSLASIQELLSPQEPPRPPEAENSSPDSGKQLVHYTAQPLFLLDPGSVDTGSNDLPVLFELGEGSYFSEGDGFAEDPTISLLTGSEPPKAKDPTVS
# Chain of ETV6 (P41212 whole entry): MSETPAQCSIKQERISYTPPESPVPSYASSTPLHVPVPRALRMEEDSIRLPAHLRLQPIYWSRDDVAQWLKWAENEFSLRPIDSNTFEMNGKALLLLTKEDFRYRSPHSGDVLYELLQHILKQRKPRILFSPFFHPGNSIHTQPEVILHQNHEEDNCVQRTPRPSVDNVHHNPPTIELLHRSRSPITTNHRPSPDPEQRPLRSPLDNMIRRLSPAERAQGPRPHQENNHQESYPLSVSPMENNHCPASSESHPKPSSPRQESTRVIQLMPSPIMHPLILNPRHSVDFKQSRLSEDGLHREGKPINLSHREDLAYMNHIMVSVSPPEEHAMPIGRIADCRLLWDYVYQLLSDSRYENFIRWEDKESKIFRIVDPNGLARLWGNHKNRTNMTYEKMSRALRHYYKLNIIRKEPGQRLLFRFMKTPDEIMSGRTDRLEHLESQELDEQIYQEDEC
# Chain of ETV1 (P50549 whole entry): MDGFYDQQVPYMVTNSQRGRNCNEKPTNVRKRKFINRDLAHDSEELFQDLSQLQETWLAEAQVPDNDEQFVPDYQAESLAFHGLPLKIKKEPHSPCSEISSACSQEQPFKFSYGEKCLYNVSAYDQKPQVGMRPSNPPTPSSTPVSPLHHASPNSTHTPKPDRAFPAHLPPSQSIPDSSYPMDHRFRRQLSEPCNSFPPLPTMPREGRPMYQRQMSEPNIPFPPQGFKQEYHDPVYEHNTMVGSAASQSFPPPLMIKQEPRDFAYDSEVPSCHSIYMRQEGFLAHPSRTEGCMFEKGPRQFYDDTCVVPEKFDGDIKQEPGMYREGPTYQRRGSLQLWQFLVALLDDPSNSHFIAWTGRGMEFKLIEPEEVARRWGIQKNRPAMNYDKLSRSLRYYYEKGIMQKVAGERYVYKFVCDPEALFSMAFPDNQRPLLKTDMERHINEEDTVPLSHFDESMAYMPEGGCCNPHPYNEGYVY
# Chain of ELF4 (Q99607 whole entry): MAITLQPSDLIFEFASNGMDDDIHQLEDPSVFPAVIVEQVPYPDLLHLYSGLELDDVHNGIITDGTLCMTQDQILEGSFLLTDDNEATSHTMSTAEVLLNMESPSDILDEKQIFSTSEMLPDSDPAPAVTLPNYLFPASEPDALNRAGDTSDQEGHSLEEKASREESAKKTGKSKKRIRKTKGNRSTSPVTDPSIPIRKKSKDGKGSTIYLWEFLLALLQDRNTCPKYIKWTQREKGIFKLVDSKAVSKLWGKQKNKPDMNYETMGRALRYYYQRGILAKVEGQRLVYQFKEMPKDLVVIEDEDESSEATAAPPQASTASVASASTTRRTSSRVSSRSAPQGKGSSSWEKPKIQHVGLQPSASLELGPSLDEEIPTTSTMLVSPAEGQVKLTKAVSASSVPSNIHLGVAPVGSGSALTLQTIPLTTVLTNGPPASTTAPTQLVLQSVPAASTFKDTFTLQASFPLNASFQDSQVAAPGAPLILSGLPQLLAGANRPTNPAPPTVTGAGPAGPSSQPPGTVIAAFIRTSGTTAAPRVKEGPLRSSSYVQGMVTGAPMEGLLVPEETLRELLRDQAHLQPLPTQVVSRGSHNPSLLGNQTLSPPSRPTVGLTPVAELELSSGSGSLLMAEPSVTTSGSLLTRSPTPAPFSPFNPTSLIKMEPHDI
# Chain of CRX (O43186 whole entry): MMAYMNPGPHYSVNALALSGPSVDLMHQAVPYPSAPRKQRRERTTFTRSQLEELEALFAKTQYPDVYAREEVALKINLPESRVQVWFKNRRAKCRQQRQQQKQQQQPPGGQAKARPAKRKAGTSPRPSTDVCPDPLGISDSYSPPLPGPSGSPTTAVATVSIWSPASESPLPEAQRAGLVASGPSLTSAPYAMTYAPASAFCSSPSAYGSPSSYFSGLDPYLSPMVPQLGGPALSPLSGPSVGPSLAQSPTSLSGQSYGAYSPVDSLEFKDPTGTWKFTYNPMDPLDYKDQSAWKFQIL
sequence,measurement,setting,value
TGCTTT,binding signal,FEV,"1.05 fold enrichment (6-mer frequency, TF over GST control)"
same,binding signal,ETV5,"1.05 fold enrichment (6-mer frequency, TF over GST control)"
same,binding signal,HSF1,"1.05 fold enrichment (6-mer frequency, TF over GST control)"
same,binding signal,SPIC,"1.16 fold enrichment (6-mer frequency, TF over GST control)"
same,binding signal,ELF4,"1.14 fold enrichment (6-mer frequency, TF over GST control)"
same,binding signal,ELK4,"1.23 fold enrichment (6-mer frequency, TF over GST control)"
same,binding signal,ETV2,"1.12 fold enrichment (6-mer frequency, TF over GST control)"
same,binding signal,ELF3,"1.05 fold enrichment (6-mer frequency, TF over GST control)"
same,binding signal,CRX,"1.09 fold enrichment (6-mer frequency, TF over GST control)"
same,binding signal,ETV1,"1.06 fold enrichment (6-mer frequency, TF over GST control)"
same,binding signal,ERF,"1.29 fold enrichment (6-mer frequency, TF over GST control)"
same,binding signal,ETV3L,"1.11 fold enrichment (6-mer frequency, TF over GST control)"
same,binding signal,ETS2,"1.07 fold enrichment (6-mer frequency, TF over GST control)"
same,binding signal,SPDEF,"1.02 fold enrichment (6-mer frequency, TF over GST control)"
same,binding signal,ETV7,"1.19 fold enrichment (6-mer frequency, TF over GST control)"
same,binding signal,ELF5,"1.15 fold enrichment (6-mer frequency, TF over GST control)"
same,binding signal,ETV3,"1.14 fold enrichment (6-mer frequency, TF over GST control)"
same,binding signal,ETV6,"1.1 fold enrichment (6-mer frequency, TF over GST control)"
